PubChem BioAssay (EPA / NIEHS)
Activity calls are given as the source filed them. Rule for the calls: active = hit-call score of the fitted dose curve at least 0.9, where 1 is the maximum; inactive = score below 0.9.

Tests used:
[1] = ATG_CRE_CIS: Attagene CIS-FACTORIAL HepG2 Assay for human cAMP Responsive Element (CRE) binding protein 3 (AID 2282926); conditions: HepG2 CRE cis-reporter, Attagene multiplexed mRNA; actives raise or lower the signal
In short: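 Readout: fluorescently labelled reporter transcripts resolved by capillary electrophoresis after RT-PCR, taken 24 h post-dosing in transfected HepG2. Endogenous transcription factor activity drives each cis-element reporter; gain or loss of signal fitted relative to DMSO control.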

[2] = biological target: CCAAT/enhancer-binding protein beta (Homo sapiens) (UniProt P17676); test: ATG_C_EBP_CIS: Attagene CIS-FACTORIAL HepG2 Assay for human CCAAT/Enhancer Binding Protein (C/EBP) beta (AID 2282927); conditions: HepG2 Attagene cis-factorial transcription factor reporter; actives raise or lower the signal
CCAAT/enhancer-binding protein beta (Homo sapiens), sequence (P17676 whole entry, looked up, the tested form may be a part): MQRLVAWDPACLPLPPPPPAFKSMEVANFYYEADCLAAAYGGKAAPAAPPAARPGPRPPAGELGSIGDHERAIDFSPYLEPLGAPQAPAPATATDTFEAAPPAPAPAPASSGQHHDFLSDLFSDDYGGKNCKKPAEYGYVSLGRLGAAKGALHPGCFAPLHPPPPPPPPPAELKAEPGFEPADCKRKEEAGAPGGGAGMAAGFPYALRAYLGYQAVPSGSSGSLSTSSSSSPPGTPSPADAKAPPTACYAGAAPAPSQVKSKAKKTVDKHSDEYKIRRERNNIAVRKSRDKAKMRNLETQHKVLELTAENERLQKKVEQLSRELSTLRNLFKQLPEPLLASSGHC
In short: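 Endogenous C/EBPb-driven reporter transcripts measured in transfected human HepG2 cells at 24 h via RT-PCR and capillary electrophoresis of labelled fragments. Activity fitted in both directions relative to DMSO baseline.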

[3] = ATG_CMV_CIS: Attagene CIS-FACTORIAL HepG2 Assay for human CMV (Internal Marker) (AID 2282928); conditions: HepG2 CMV promoter reporter, transcription factor profiling; actives raise or lower the signal;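 note: endpoint acts as a background internal control marker rather than a target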
In short: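 Readout: fluorescent reporter cDNA fragments separated by capillary electrophoresis after RT-PCR and HpaI cut. Cells: HepG2 carrying transfected cis-promoter reporter constructs, dosed 24 h. Endpoint serves as background internal-marker control, fit bidirectionally versus DMSO.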

[4] = ATG_DR4_LXR_CIS: Attagene CIS-FACTORIAL HepG2 Assay for human Liver X Receptor (LXR), DR4 submotif (AID 2282929); conditions: HepG2 Attagene DR4 cis-reporter, mRNA transcription; actives raise or lower the signal
In short: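 Cells were transfected with multiple reporter transcription units, exposed to chemicals for 24 hours, then lysed for RNA. Reporter mRNA induction was measured by RT-PCR with capillary electrophoresis detection and fitted in both directions relative to DMSO.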

[5] = biological target: Aryl hydrocarbon receptor (Homo sapiens) (UniProt P35869); test: ATG_Ahr_CIS: Attagene CIS-FACTORIAL HepG2 Assay for human Aryl Hydrocarbon Receptor (Ahr) (AID 2282930); conditions: HepG2 AhR cis-factorial reporter transcription; actives raise or lower the signal
Aryl hydrocarbon receptor (Homo sapiens), sequence (P35869 whole entry, looked up): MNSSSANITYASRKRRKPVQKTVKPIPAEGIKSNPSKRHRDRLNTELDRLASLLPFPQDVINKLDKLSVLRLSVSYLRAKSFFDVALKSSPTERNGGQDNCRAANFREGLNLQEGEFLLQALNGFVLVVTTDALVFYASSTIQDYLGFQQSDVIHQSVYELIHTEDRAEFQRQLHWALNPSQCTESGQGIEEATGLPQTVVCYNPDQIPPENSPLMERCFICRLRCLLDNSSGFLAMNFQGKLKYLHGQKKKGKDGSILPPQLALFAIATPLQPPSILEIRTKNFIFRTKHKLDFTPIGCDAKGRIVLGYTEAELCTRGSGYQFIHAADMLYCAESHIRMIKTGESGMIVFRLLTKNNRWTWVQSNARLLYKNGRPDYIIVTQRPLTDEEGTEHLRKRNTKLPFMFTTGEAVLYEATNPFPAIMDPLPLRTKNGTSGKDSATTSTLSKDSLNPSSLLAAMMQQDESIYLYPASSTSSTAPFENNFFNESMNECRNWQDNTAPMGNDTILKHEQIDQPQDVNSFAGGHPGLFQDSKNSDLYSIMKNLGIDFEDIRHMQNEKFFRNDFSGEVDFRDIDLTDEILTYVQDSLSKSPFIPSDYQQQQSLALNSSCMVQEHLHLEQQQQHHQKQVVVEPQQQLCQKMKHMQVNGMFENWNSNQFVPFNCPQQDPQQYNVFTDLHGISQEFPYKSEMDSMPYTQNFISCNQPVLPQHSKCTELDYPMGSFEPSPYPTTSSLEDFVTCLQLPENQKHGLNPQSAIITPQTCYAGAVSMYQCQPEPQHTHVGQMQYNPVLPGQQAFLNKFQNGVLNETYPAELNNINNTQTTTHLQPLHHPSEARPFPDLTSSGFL
In short: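 Reporter mRNA levels, quantified by RT-PCR and fluorescent capillary electrophoresis, reflect endogenous AhR transcriptional activity in HepG2 cells carrying transfected cis-promoter reporter constructs. Readout at 24 h post-dose; gain or loss fitted against DMSO baseline.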

[6] = ATG_AP_1_CIS: Attagene CIS-FACTORIAL HepG2 Assay for human Activator Protein 1 (AP-1) (AID 2282931); conditions: HepG2 Attagene cis-factorial AP-1 reporter mRNA; actives raise or lower the signal
In short: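 Endogenous transcription-factor activity in human HepG2 liver cells is read through a cis-promoter reporter transcript, sampled 24 h after dosing. Detection uses RT-PCR with capillary electrophoresis; values come from bidirectional fitting relative to DMSO.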

[7] = ATG_AP_2_CIS: Attagene CIS-FACTORIAL HepG2 Assay for human Activator Protein 2 (AP-2) (AID 2282932); conditions: HepG2 AP-2 cis-reporter, Attagene transcription factor profiling; actives raise or lower the signal
In short: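 Endogenous transcription factor activity is reported through transfected multiplex reporter constructs in HepG2, after 24 h of compound exposure. Transcripts were quantified by RT-PCR and capillary electrophoresis of fluorescent fragments. Bidirectional fit against DMSO.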

[8] = ATG_BRE_CIS: Attagene CIS-FACTORIAL HepG2 Assay for human Bone Morphogenetic Protein (BMP) Response Element (BRE) (AID 2282933); conditions: HepG2 BMP response element reporter, Attagene transcription factor profiling; actives raise or lower the signal
In short: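 Gain- or loss-of-signal was derived by bidirectional fitting against DMSO controls. The signal came from reporter mRNA, measured by RT-PCR and capillary electrophoresis, in HepG2 cells transiently carrying multiple reporter units and dosed for 24 h.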

[9] = biological target: Retinoic acid receptor alpha (Homo sapiens) (UniProt P10276); test: ATG_DR5_RAR_CIS: Attagene CIS-FACTORIAL HepG2 Assay for human Retinoic Acid Receptor Alpha (RARE), DR5 submotif (AID 2282934); conditions: HepG2 Attagene cis-factorial RARE DR5 reporter, mRNA; actives raise or lower the signal
Retinoic acid receptor alpha (Homo sapiens), sequence (P10276 whole entry, looked up): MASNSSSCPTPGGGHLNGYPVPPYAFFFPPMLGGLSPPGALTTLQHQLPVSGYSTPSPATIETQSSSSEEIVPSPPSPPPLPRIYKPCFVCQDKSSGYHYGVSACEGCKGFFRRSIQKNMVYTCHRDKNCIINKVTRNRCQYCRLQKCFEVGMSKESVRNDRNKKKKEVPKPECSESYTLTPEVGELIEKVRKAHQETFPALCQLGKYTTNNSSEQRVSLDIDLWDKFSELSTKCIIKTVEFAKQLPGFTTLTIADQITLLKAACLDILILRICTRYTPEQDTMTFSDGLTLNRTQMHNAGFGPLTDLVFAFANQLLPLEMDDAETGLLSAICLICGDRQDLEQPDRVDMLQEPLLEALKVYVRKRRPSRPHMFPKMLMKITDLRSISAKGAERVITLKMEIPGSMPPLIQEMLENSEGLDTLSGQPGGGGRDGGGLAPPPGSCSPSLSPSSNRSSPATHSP
In short: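 Reporter transcripts from a DR5-regulated unit, measured via RT-PCR plus capillary electrophoresis, reflect endogenous RAR activity in transiently transfected human HepG2 liver cells. Exposure lasted 24 h; gain or loss of signal scored against DMSO.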

[10] = biological target: Transcription factor E2F1 (Homo sapiens) (UniProt Q01094); test: ATG_E2F_CIS: Attagene CIS-FACTORIAL HepG2 Assay for human E2F Transcription Factor 1 (AID 2282935); conditions: HepG2 Attagene cis-reporter, E2F reporter RNA transcripts; actives raise or lower the signal
Transcription factor E2F1 (Homo sapiens), sequence (Q01094 whole entry, looked up): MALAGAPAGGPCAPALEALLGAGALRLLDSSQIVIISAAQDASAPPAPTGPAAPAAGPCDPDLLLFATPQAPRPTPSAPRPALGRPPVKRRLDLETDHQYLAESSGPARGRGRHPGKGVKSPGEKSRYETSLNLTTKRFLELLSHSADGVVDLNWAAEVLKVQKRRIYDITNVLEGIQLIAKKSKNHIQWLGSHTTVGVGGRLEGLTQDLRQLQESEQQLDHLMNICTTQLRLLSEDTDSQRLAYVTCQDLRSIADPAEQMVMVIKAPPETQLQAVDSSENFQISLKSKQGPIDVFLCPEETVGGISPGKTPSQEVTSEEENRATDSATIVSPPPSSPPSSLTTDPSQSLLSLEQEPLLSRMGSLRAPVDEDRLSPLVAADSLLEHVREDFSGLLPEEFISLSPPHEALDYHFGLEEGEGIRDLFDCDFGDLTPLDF
In short: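 Gain or loss of reporter transcript, fitted against DMSO, reflects E2F1-driven transcription. Transiently transfected HepG2 dosed 24 h before RNA isolation. Quantified by fluorescent RT-PCR products separated by capillary electrophoresis.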

[11] = ATG_E_Box_CIS: Attagene CIS-FACTORIAL HepG2 Assay for human Enhancer Box (E-box) (AID 2282936); conditions: HepG2 E-box cis-reporter transcription, actives raise or lower the signal
In short: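 E-box-driven reporter transcripts measured in transiently transfected HepG2 after 24 h exposure: RNA reverse-transcribed, PCR-amplified, fluorescently labelled, digested and resolved by capillary electrophoresis. Gain or loss relative to DMSO.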

[12] = ATG_M_61_CIS: Attagene CIS-FACTORIAL HepG2 Assay for M61 Transcription Factor (Internal Marker) (AID 2282937); conditions: HepG2 Attagene CIS-FACTORIAL M61 internal marker reporter; actives raise or lower the signal
In short: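 Cells were transfected with reporter units under cis-regulatory promoters, treated with chemicals for 24 h, then lysed for RNA. Reporter transcripts were quantified by RT-PCR and capillary electrophoresis, and activity was fitted bidirectionally against DMSO.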

[13] = ATG_M_19_CIS: Attagene CIS-FACTORIAL HepG2 Assay for M19 Transcription Factor (Internal Marker) (AID 2282939); conditions: HepG2 Attagene CIS-FACTORIAL M19 internal marker reporter; actives raise or lower the signal
In short: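 Following a 24 h exposure, RNA from transfected HepG2 cells was reverse-transcribed, PCR-amplified with reporter-specific primers, end-labelled with 6-FAM and HpaI-digested before capillary separation. Values represent gain or loss versus DMSO.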

[14] = ATG_ERE_CIS: Attagene CIS-FACTORIAL HepG2 Assay for Estrogen Response Element (ERE) (AID 2282940); conditions: HepG2 ERE cis-reporter, Attagene RNA transcript; actives raise or lower the signal
In short: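 HepG2, transient cis-reporter units, 24 h exposure. RNA isolated, oligo(dT) RT, reporter-specific PCR, FAM extension, HpaI cut, CE detection. Gain/loss-of-signal vs DMSO.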

[15] = ATG_Ets_CIS: Attagene CIS-FACTORIAL HepG2 Assay for human Erythroblast Transformation Specific (ETS) (AID 2282941); conditions: HepG2 ETS cis-reporter transcription, actives raise or lower the signal
In short: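 RT-PCR/capillary electrophoresis fluorescence read-out of reporter mRNA; HepG2 transient multi-reporter transfection; 24 h compound exposure; gain or loss of signal fitted bidirectionally relative to DMSO.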

[16] = biological target: Hepatocyte nuclear factor 3-beta (Homo sapiens) (UniProt Q9Y261); test: ATG_FoxA2_CIS: Attagene CIS-FACTORIAL HepG2 Assay for human Forkhead box A2 (FOXA2) (AID 2282942); conditions: HepG2 cis-reporter transcription factor activity, 24 h; actives raise or lower the signal
Hepatocyte nuclear factor 3-beta (Homo sapiens), sequence (Q9Y261 whole entry, looked up): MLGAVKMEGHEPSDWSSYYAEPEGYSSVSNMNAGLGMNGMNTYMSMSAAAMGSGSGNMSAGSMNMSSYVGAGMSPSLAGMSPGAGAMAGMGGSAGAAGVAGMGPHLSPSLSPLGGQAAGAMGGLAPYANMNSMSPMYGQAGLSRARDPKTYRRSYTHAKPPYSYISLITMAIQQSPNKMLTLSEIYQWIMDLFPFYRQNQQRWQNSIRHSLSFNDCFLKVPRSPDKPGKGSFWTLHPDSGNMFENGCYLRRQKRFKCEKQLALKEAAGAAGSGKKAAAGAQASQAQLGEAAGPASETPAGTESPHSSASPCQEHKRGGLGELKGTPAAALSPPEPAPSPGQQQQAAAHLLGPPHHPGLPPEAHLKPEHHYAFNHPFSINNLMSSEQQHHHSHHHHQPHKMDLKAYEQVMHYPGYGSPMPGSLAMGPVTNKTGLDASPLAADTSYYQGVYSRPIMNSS
In short: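 Endogenous transcription factor activity was read in HepG2 cells carrying transiently transfected cis-promoter reporter units. After 24 h dosing, reporter mRNA was quantified by RT-PCR and capillary electrophoresis, and values fitted bidirectionally versus DMSO.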

[17] = ATG_FoxO_CIS: Attagene CIS-FACTORIAL HepG2 Assay for human Forkhead box O (FoxO) (AID 2282943); conditions: HepG2 Attagene cis-reporter, FoxO element, mRNA; actives raise or lower the signal
In short: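 Endogenous transcription factor activity read from multiplexed cis-promoter reporter transcripts in transiently transfected HepG2, 24 h after dosing. Reporter RNA measured via RT-PCR plus capillary electrophoresis of FAM-labeled products; gain or loss relative to DMSO.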

[18] = ATG_GATA_CIS: Attagene CIS-FACTORIAL HepG2 Assay for human GATA Binding Protein (AID 2282944); conditions: HepG2 GATA cis-element reporter, Attagene multiplex mRNA; actives raise or lower the signal
In short: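 DMSO serves as negative control and baseline for bidirectional fitting of reporter mRNA changes. HepG2 cells bearing transiently transfected cis-promoter reporters were exposed 24 h; transcripts detected via RT-PCR and capillary electrophoresis.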

[19] = ATG_EGR_CIS: Attagene CIS-FACTORIAL HepG2 Assay for human Early Growth Response 1 (EGR1) (AID 2282938); conditions: HepG2 Attagene CIS-FACTORIAL EGR reporter mRNA; actives raise or lower the signal
In short: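 Endogenous TF activity in HepG2 liver cells was gauged through cis-promoter reporter constructs transiently transfected. After 24 h dosing, reporter mRNA was quantified by RT-PCR and capillary electrophoresis, and curves fitted in both directions versus DMSO.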

Measured: AC50

NNS(=O)(=O)c1ccc(Oc2ccc(S(=O)(=O)NN)cc2)cc1
active: [5] 62.3 µM
not listed: [19]
inactive: all other assays above

O=C(Cl)c1c(Cl)c(Cl)c(C(=O)Cl)c(Cl)c1Cl
not listed: [4] | [13] | [16] | [18] | [19]
inactive: all other assays above

CC(C)(CO)COC(=O)C(C)(C)CO
not listed: [3] | [7] | [10]
inactive: all other assays above

CCCCC1C(=O)N(c2ccccc2)N(c2ccccc2)C1=O
not listed: [5] | [8] | [11]
inactive: all other assays above

Clc1cc(Cl)c(Cl)c(Cl)c1Cl
active: [3] 50.7 µM
not listed: [11]
inactive: all other assays above

CC(C)[N+](C)(CCOC(=O)C1c2ccccc2Oc2ccccc21)C(C)C
not listed: [8] | [10] | [18]
inactive: all other assays above

Cc1ccc(S(=O)(=O)N=C=O)cc1
inactive: all assays above

CCC1(C)C(=O)N(Cl)C(=O)N1Cl (centres undefined)
active: [1] 27.6 µM | [2] 38.9 µM | [6] 67.4 µM | [19] 34.5 µM | [17] 29.8 µM
inactive: all other assays above

CCC(C)c1ccccc1 (centres undefined)
not listed: [2] | [10] | [11]
inactive: all other assays above

C=Cc1cccc(C)c1
active: [6] 31.9 µM
not listed: [16] | [19]
inactive: all other assays above

O=C(O[C@@H]1Cc2c(O)cc(O)cc2O[C@@H]1c1cc(O)c(O)c(O)c1)c1cc(O)c(O)c(O)c1
active: [3] 20.8 µM | [6] 72.5 µM | [8] 3.86 µM
not listed: [5] | [14]
inactive: all other assays above

Nc1ccc(C(=O)OCCCOC(=O)c2ccc(N)cc2)cc1
not listed: [3] | [10] | [14] | [19]
inactive: all other assays above

CCOC(=O)c1ccc(C)cc1
not listed: [3]
inactive: all other assays above
